Experimental data taken from paper PMC12136788.
Substitutions are numbered along the chain they refer to. Whole data set: some 24,000 sequences, median “enrichment r” near 0.99, cut for the highest 2% near 3.7. Many of the other results were omitted from the sample, so the highest values are more common in it than they were.

T1: UNK ZnF1-3 (human, UniProt Q9C0B0 31-174)
T1 sequence: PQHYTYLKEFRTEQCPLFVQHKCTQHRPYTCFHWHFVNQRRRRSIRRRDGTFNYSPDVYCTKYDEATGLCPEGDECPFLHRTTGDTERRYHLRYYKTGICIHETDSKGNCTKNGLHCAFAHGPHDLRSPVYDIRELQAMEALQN

B1: chr8:114060920:114060921:+_ENSMUSG00000033545_ENSMUST00000095176|mus_hu|FALSE|FALSE (ssRNA)
RNA: GGGAGUUCUACAGUCCGACGAUCCCACUUCUCAGCAGCAGGGGGAGGGCUGGGCGAGCAUAAAGGGGGAGGGAGUCAAAAAGGAGACCCGGAGGGAGAAAAGGAAAAAAAGCAAAAGGAAAAAAGGAAAAAACCCGCGGGGCGCAACAGAGGAUUGAGCAUCA
B2: chr9:58044877:58044878:-_ENSMUSG00000051243_ENSMUST00000114144|mus_hu|FALSE|FALSE (ssRNA)
RNA: GGGAGUUCUACAGUCCGACGAUCUCCCAGAGGCUGGGAAGGGGGUGUUAGCACCAGACCCGAAAUGUCGCUGUCUUUGAAAACAACGAAAACAGGAAAAUCUGAGCGCGGAGCUGAAAGGCGCCCCAGGCACCGGGCUGGACUCAACAGAGGAUUGAGCAUCA
B3: chr8:114060920:114060921:+_ENSMUSG00000033545_ENSMUST00000095176|mus_mus|FALSE|FALSE (ssRNA)
RNA: GGGAGUUCUACAGUCCGACGAUCCGGGUGGAGGUCUGGGCGAACAUAAAGGCGGAGGGUUGGGGUUGGGGAGAGUCACAAAAGAGCCCCGAGGGGAGAAAAAUGAAAAAAGGUGAGGGGGGGAAUCCUCAAAAAAAAUCCGCGCAACAGAGGAUUGAGCAUCA
B4: chr17:45760540:45760541:+_ENSG00000108424_ENST00000290158|hu_hu|motif|central (ssRNA)
RNA: GGGAGUUCUACAGUCCGACGAUCUUUCCCUAGAGUAAAAAAAACAAAAAACAAAACCAAAAAAAAAAAACAAAACAAAACCGGAAGAGCGUCUUUCCUCUGUGUGUGUGUUUUUUUUUUUUUUUUUUUUUUUUUUUUUACAUCCAACAGAGGAUUGAGCAUCA
B5: chr3:41267201:41267202:+_ENSG00000168036_ENST00000349496|hu_mus|motif|central (ssRNA)
RNA: GGGAGUUCUACAGUCCGACGAUCCAAGAAUUUCACGUUUGUUUUGUUGAGCAAAGCAACCAUUUUCUGCAGUCCACCAGCGGGGCGCACUGCCAUUUUAGCUCCUUCCUGAUGGAGCAGGAGAUUAUGCAGUGUCGUGAUGGCCAACAGAGGAUUGAGCAUCA
B6: chr17:15081082:15081083:+_ENSMUSG00000050088_ENSMUST00000052691|mus_mus|FALSE|FALSE (ssRNA)
RNA: GGGAGUUCUACAGUCCGACGAUCUGCUCCAGCAUAUUCAAGGGAUCAGAAGAGAAUUUCAAGCACCAGUUUCAAAAUGCUAAUCAAUAUCGUCCAGAGAACUGAUUCCUCCUCUUGGGCUGCCUCUUCUGGAGCGUAAGCCUGCAACAGAGGAUUGAGCAUCA
B7: chr6:31461392:31461393:+_ENSMUSG00000025609_ENSMUST00000026699|mus_mus|motif|central (ssRNA)
RNA: GGGAGUUCUACAGUCCGACGAUCACCUGACGGACACUAGAGGCUUUGGAUAACCAUGUCAUUUCAACAGUAAGACAAACGGUAGAGACAACCCCCACAGUCAAAAACCACAUAUAAAAAUUAGAAUUUGCUUAAUACAGAAAACAACAGAGGAUUGAGCAUCA
B8: chr2:203071915:203071916:-_ENSG00000116030_ENST00000392246|hu_mus|motif|central (ssRNA)
RNA: GGGAGUUCUACAGUCCGACGAUCCUAAGAGAUGGAGUGCCAGUAUUCAAUUUUCAUUUUGAACACCACAUUACAAAAGAACGGUUUUUAAAAAUAAAAAAGGAUUGAGGGAAAGGAAAAAUAAAAAAUAAAAAGAAUUAUCUACAACAGAGGAUUGAGCAUCA
B9: chr16:36085169:36085170:+_ENSMUSG00000075229_ENSMUST00000164916|mus_mus|FALSE|FALSE (ssRNA)
RNA: GGGAGUUCUACAGUCCGACGAUCCUUUAAUAACGUUAAGUCAUCCAGGUUCUUUUCUCUCUCUUCUCGGAGACUUUUUACUACUGCUGAGGUCUGGGCUAUACAGUUCUUUAUAACUCUGUCCCUACUGACAUGAGCUGCCAUCAACAGAGGAUUGAGCAUCA
B10: chr3:100438856:100438857:+_ENSG00000114354_ENST00000490574|hu_hu|motif|central (ssRNA)
RNA: GGGAGUUCUACAGUCCGACGAUCAACAAAUAAUGUCAGUUUCAGUAUCCUACUGCACUGAAUUGCAAAGGAAAGGUCAGAACGGUCAAAAAUUGUUAUAAGAUCUCCAUCUUCAUCUUUAUACUUUAUUGUUACUUCAUCAUUCAACAGAGGAUUGAGCAUCA
B11: chr2:55200753:55200754:-_ENSG00000115310_ENST00000317610|hu_mus|FALSE|FALSE (ssRNA)
RNA: GGGAGUUCUACAGUCCGACGAUCUUGGAUUUUGGCCAUGGCAUCCUUAACGCUCUUGUUUGCAAGUCCUAGAUAAUGAUCUAUCUGCGCCUGAUGCCGUUCAUAUAUAACAGGAAUACUGAAGAGUGAGAUCAGAGCUAAAAUCAACAGAGGAUUGAGCAUCA
B12: chr13:113752066:113752067:+_ENSG00000126217_ENST00000375604|hu_mus|FALSE|FALSE (ssRNA)
RNA: GGGAGUUCUACAGUCCGACGAUCAGGGGAAGUGGGGCCUGCCCUGACGUGGAGAGGCAGCCAGUGCCUGAGUUGCUGAGGAUGACUGACAGCAUGGAGUUAUACAUUUUCUUUAAAAAUAAUAAAAAUAUCCUAAUUUAAUGACAACAGAGGAUUGAGCAUCA
B13: chr8:96496865:96496866:-_ENSMUSG00000031751_ENSMUST00000053766|mus_hu|motif|central (ssRNA)
RNA: GGGAGUUCUACAGUCCGACGAUCGCAGUCCAGUCAACACCAGAAGAGAUCAUACCUACAGUUAAAAUUUGCAGUGUUUCGGAGGGGAAGAGAAAUGUCACAUAGAAAGUAUUACAAAGAAGGAUUAAAUUUAUCAGCUGUCCACAACAGAGGAUUGAGCAUCA
B14: 110847190_110847310_5644_3pUTR_ENSMUSG00000021700_ENSMUST00000167824|mouse|control|control (ssRNA)
RNA: GGGAGUUCUACAGUCCGACGAUCUAGUUGCUGAGGGGAACUGAAGAAUGAGGCAAUGCUGUUCUGUGGGGAUAGUGCUUUUAGAAUAUCCUUAAUCAUUUUUUUUUAAAAAACAUGUGGCAGUAUAAAAGGACUACACAAUGACAACAGAGGAUUGAGCAUCA
B15: chr2:203071915:203071916:-_ENSG00000116030_ENST00000392246|hu_mus|FALSE|FALSE (ssRNA)
RNA: B8 RNA with G82U, G83A
B16: chr11:51935959:51935960:+_ENSMUSG00000020349_ENSMUST00000020608|mus_hu|FALSE|FALSE (ssRNA)
RNA: GGGAGUUCUACAGUCCGACGAUCGGUUCUGACAAUAACAAAGAACAACAUGGGGCUGAGAUUUGAGUAGGGAAUAAACUGAGUGCAGACAAAUCAUAUAAUUAAAUUAAACGGUAUCCCUGAAAAUAAAAAGAACAAUUUCAACAACAGAGGAUUGAGCAUCA

biological target: T1, UNK ZnF1-3; test: nsRBNS (natural sequence RNA bind-n-seq); RBNS binding buffer (assumed for nsRBNS): 25 mM Tris pH 7.5, 150 mM KCl, 3 mM MgCl2, 0.01% Triton X-100, 500 ug/ml BSA, 20 U/ml SUPERase-In, 4 C; UNK is unkempt and MSI1 is Musashi-1; names of the RNAs are library labels; protein concentration not given here; high values mean tight binding

Binder	binding signal [enrichment R]
B1	5.92
B2	1.01
B3	4.66
B4	3.38
B5	0.539
B6	1.42
B7	3.37
B8	10.9
B9	0.477
B10	0.76
B11	1.23
B12	3.79
B13	3.52
B14	1.67
B15	10.6
B16	3.8
